Assay outcomes from PubChem.
Tau fibril ThT: blocks human tau fibril formation measured by thioflavin T; hit rate 2.1% among 270,000; recombinant tau K18 P301L, heparin-induced fibrillization, ThT fluorescence; Potency, µM (top dose mostly 57.4 µM), for inactives: at the highest dose activity, negative = inhibition, most hits filed as inhibitors; further: potency means the concentration at half of the fitted maximal effect; nearly all actives have a fitted effect of over 55% in size
Target sequence (P10636 561-689 P618L limits assumed): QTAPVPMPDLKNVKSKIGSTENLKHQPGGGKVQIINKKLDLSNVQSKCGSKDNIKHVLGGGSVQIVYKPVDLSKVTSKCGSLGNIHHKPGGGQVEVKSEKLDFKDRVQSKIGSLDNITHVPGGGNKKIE
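ThT emission at 510 nm, taken 1 hr after adding 30 uM dye, quantifies aggregates formed when 20 uM heparin acts on human tau K18 P301L for 6 hr at 37 C.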
Tau fluor cs: counter-screen for tau fibril formation inhibitors. tau K18 P301L (four-repeat tau fragment) Alexa594 fluorescence, heparin fibrillization. Potency, µM (titrated, usually from 57.7 µM), for the others: top-dose activity change, negative = decrease. hit rate 0.93% among 280,000; further: potency means the concentration at half of the fitted maximal effect; nearly all actives have a fitted effect of over 55% in size
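Human K18 P301L tau (15 uM unlabeled plus 0.24 uM Alexa 594-labeled, final) in 100 mM sodium acetate pH 7 was mixed with compound and 20 uM heparin and incubated 6 hr at 37 C.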
TR SRC2 fluor cs: alters Texas Red total fluorescence, flagging assay interference; TRb/SRC2 Texas Red total fluorescence interference; AID 1479; hit rate 0.29% among 280,000; Potency, µM (series often up to 106 µM), for the others: top-dose fluorescence change, negative = quenching; active means well fitted curve in either direction with a large enough effect; inconclusive means small, poorly fitted or top-dose-only effect; further: potency means the concentration at half of the fitted maximal effect
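Flags fluorescent or light-absorbing compounds by total fluorescence, S + 2P, at 555 nm excitation and 632 nm emission. Mixture: 20 nM Texas Red SRC2 peptide, 0.6 uM human TRb LBD, 1 uM T3, 5% DMSO; compound exposure 5 h at ambient temperature.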
PNC assembly inh: inhibitors of perinucleolar compartment assembly; activity change (PNC), negative = inhibition, % at 10 µM; hit rate 3.1% among 140,000; PC3M PTB-GFP, PNC prevalence imaging, 16 h; hits give low values;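 active means readout at or below -70, meaning at least 70% loss of cells showing the perinucleolar compartment, a nuclear body marking cancer cells; inconclusive means readout between -30 and a set limit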;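 further: plate controls were DMSO wells for no effect and camptothecin positive control wells for full effect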
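Compounds are pinned in duplicate onto adhered PC3M cells stably expressing GFP-tagged PTB and incubated 16 h at 37 C. Cells are then fixed, nuclei stained with Hoechst, and PNC-positive cells counted.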
TRb-SRC2 inh: TRbeta-SRC2 interaction inhibition | P10828 | TRbeta-SRC2 peptide binding, fluorescence polarization; receptor liganded with 1 µM T3 | Potency, µM (series often up to 106 µM), for the others: at the highest dose activity change, negative = inhibition, hits mostly inhibitors | hit rate 0.065% among 280,000 | AID 1469;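 further: potency means the concentration at half of the fitted maximal effect; plate controls were bound peptide for no effect and peptide without receptor for full effect; nearly all actives have a fitted effect of over 50% in size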
Target sequence (P10828 whole entry, looked up): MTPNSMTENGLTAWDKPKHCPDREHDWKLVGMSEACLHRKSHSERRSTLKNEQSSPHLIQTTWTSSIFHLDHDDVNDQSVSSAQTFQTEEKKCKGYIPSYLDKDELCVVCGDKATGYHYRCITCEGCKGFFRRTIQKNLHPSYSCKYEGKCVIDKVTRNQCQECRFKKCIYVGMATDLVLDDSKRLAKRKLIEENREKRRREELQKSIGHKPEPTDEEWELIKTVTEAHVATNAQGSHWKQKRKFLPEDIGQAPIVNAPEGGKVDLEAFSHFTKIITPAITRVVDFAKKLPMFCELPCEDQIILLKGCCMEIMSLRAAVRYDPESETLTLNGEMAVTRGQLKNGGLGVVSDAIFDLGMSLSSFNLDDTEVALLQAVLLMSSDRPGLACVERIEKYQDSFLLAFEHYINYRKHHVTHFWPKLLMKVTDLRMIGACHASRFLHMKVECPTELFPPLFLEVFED
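Assay buffer: 20 mM Tris-HCl, 100 mM NaCl, 10% glycerol, 1 mM EDTA, 0.01% NP-40, 1 mM DTT, 1 uM T3, 5% DMSO; TRb LBD 0.6 uM, Texas Red SRC2 20 nM; FP after 5 hr.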
Tau FP inhib: tau fibrillization inhibition (FP) | P10636 | K18 P301L tau heparin fibrillization, Alexa594 FP, 6 h | Potency, µM (doses to about 57.7 µM), for the others: top-dose activity, negative = inhibition, hits mostly inhibitors | hit rate 0.39% among 280,000 | AID 1468; further: potency means the concentration at half of the fitted maximal effect; nearly all actives have a fitted effect of over 55% in size
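K18 P301L tau (15 uM unlabeled/0.24 uM Alexa 594-labeled, final) + compound + heparin 20 uM final; 100 mM NaOAc pH 7; 6 hr 37 C; ThT 30 uM final added, 1 hr RT; FP ex 555/em 632 nm.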
The depositor's hits bear a star; ? = inconclusive; · = no result given; [ ] = remark or other dose. Compounds with a hit are over-represented: about 4.6% of the library has one in this group of screens. Unless noted, the call rests on the fitted dose curve; in most records, active means well fitted curve in the direction sought with a large enough effect; inconclusive means small, poorly fitted or top-dose-only effect, or another doubt; inactive means no such curve, though single readings can be large; an effect the other way counts as inactive or inconclusive. Unless noted, on the % scale 0 is the no-effect control and ±100 the full control effect.

SMILES	Tau fibril ThT	Tau fluor cs	TR SRC2 fluor cs	PNC assembly inh	TRb-SRC2 inh	Tau FP inhib
Cc1sc2nc(CN3CCCCC3)nc(Nc3ccc4c(c3)OCCO4)c2c1C	-9%	-2%	-1%	·	-2%	0%
O=C(Cn1c(=O)n(Cc2ccc(C(=O)NCc3ccccc3Cl)cc2)c(=O)c2ccccc21)Nc1ccc(F)c(Cl)c1	-2%	-17%	0%	·	-2%	14µM*
C(=C\c1ccco1)/C1=NN(c2ccccc2)C(c2ccco2)C1 (stereo not given)	?	?	1%	?	4%	-1%
O=C(Nc1nnc(Cc2ccc(Cl)cc2)s1)c1ccco1	-6%	-2%	1%	2	-4%	7%
CCn1c(COc2ccc(C)cc2)nnc1SCC(=O)C(C)(C)C	-10%	-2%	-3%	-18	2%	4%
O=C(Cc1ccccc1Cl)NC1(O)C(=O)c2ccccc2C1=O	2.8µM*	-29%	0%	·	-17%	?
O=C(/C=C/c1ccc(O)c(O)c1)c1ccccc1O	13µM*	?	-5%	·	5%	?
O=C(Nc1ccc(F)cc1Cl)c1cnc(N2CCOCC2)c2ccccc12	-1%	-3%	11µM*[quencher]	·	-21%	3%
COc1cccc(SCc2noc(C(=O)NCC3CCCO3)c2C(=O)O)c1 (stereo not given)	2%	3%	0%	63	-3%	3%
O=C(O)c1cc(-c2cccnc2)nc2ccc(Br)cc12	-3%	-2%	-3%	·	4%	-1%
Cn1c(=S)[nH]c2cccnc21	-2%	-4%	-3%	?	-1%	-1%
O=C1N=C(O)CN1/N=C/c1ccc(-c2ccc([N+](=O)[O-])cc2)o1	10µM*	-5%	-3%	·	2%	0%
CCOC(=O)N1CCN(C(=O)CN(c2cccc(Cl)c2C)S(=O)(=O)c2ccc(C)cc2)CC1	-6%	2%	-1%	·	-1%	8%
O=C(CN1C(=O)NC(Cc2c[nH]c3ccccc23)C1=O)NC1CC1 (stereo not given)	3%	0%	-3%	·	4%	2%
CCN(CC)S(=O)(=O)c1ccc(C)c(NC(=S)N2CCN(C/C=C/c3ccccc3)CC2)c1	-13%	-26%	0%	·	-1%	-5%
CCOCCCN(Cc1ccco1)C(=O)c1cc2c(=O)[nH]c3ccc(C)cc3c2s1	-23%	-17%	-81%[53 µM]	-85*	-31%[53 µM]	3%
O=c1[nH]c(-[n+]2ccccc2)c(/C=N/N=C(\[O-])c2ccccc2)s1	·	-3%	-1%	·	-5%	1%
O=C(Oc1cc(Cl)ccc1Cl)c1ccc(N2CCOCC2)c([N+](=O)[O-])c1	16µM*	?	-2%	-23	-1%	-8%
Cc1cc(C(=O)COC(=O)c2ccc(N)c([N+](=O)[O-])c2)c(C)n1Cc1ccc2c(c1)OCO2	?	4.5µM*[quencher]	-4%	·	1%	?
CC(=O)Nc1ccc(SCC(=O)Nc2cc(C(C)(C)C)nn2-c2ccccc2)cc1	8%	10%	0%	-115*	0%	3%
COc1ccc(OC)c(C2/C(=C(/O)c3ccccc3)C(=O)C(=O)N2Cc2ccco2)c1 (stereo not given)	-7%	-5%	-6%	-18	5%	-2%
O=C1NC(=O)/C(=C/c2ccc(OS(=O)(=O)c3ccc(F)cc3F)cc2)N1	-16%	-25%	-6%	·	-3%	3%
CCN1/C(=C/c2ccc3cccc(C)c3[n+]2CC)Sc2ccccc21	?	18%	-1%	?	0%	?
Cc1c(O)ccc(/C=N/Nc2nc(-c3cccnc3)nc3ccccc23)c1O	?	?	-29%	·	12%	?
Cc1cc(C)cc(Nc2nc3c([nH]2)c(=O)n(C)c(=O)n3C)c1	?	?	-6%	·	-4%	?
SMILES	Tau fibril ThT	Tau fluor cs	TR SRC2 fluor cs	PNC assembly inh	TRb-SRC2 inh	Tau FP inhib
Oc1ccc(Nc2nc(-c3ccc(O)cc3)cs2)cc1	6.3µM*	14µM*[quencher]	?	-20	21%	2%
CCOc1ccc(S(=O)(=O)N2CCN(C(=S)NCc3ccco3)CC2)cc1	-1%	-17%	0%	-87*	3%	-7%
CCOc1ccc(/C=C/C2=Cc3c(sc(NC(=O)CSc4n[nH]c(N)n4)c3C#N)C(C)(C)C2)cc1	14µM*	?	7%	13	0%	-14%
Cc1ccc(S(=O)(=O)c2ccc(Cl)cc2)cc1S(=O)(=O)NC(C)C(=O)O (stereo not given)	9%	9%	0%[53 µM]	-90*	-3%[53 µM]	1%
O=C(Nc1ccccc1N1CCN(C(=O)c2ccc(Cl)cc2)CC1)c1cc(Br)ccc1Cl	?	-29%	-5%	69	1%	-1%
Nc1c2c(nc3ccccc13)CCCC2=O	-4%	5%	-2%	·	-9%	11%
COc1ccc(C2C(C(=O)O)CC(=O)N2c2ccc(OC)cc2)cc1 (stereo not given)	-6%	-3%	1%	-14	2%	-3%
CCN(CC)c1nc2n(c(=S)n1)CCS2	-3%	0%	-5%	-88*	-7%	-5%
COc1ccccc1-c1ccc(/C=C2/C=C(C)OC2=O)o1	?	-21%	5%	-113*	6%	-8%
CN1/C(=C/C(=O)C2CC2)C(C)(C)c2ccccc21	-6%	6%	-2%	·	-3%	6%
COc1c(OC(C)=O)ccc(/C=C/c2ccc3ccccc3n2)c1[N+](=O)[O-]	10µM*	16µM*[quencher]	-11%	-29	0%	?
CC(C)Cn1[nH]c2c3c(ccc2c1=O)C(=O)c1ccccc1C3=O	14µM*	?	-4%	20	10%	4%
O=C(O)c1ccc(N=Nc2c(O)[nH]c3cc(Cl)ccc23)cc1	4µM*	-8%	-4%	·	5%	6%
O=C(NCc1ccco1)C12CN(Cc3ccccc3)CC1C(c1ccc([N+](=O)[O-])cc1)=NO2 (stereo not given)	?	-6%	-3%	-1	-5%	6%
Cc1cc(=O)[nH]c2c3ccccc3nn12	-6%	-9%	1%	·	4%	-6%
COc1ccc(CCNC(=O)CN2CCN(Cc3ccccc3F)C2=O)cc1OC	-5%	-7%	-3%	·	1%	?
Cc1ccccc1N=C/C=C1\N(C)c2ccccc2C1(C)C	?	19%	45µM*[fluorescent]	6	?	10%
O=C1OC(Nc2ccc(F)c([N+](=O)[O-])c2)c2ccccc21 (stereo not given)	·	-20%	0%	·	0%	-6%
O=C(CCc1nc(-c2ccc(Cl)cc2)no1)NCC1CCCO1 (stereo not given)	0%	2%	0%	·	-1%	4%
